From PubChem BioAssay
CSC inhib = cancer stem cell inhibition | cancer stem cell-like cells viability, luminescence | inhibition, % at 7.5 µM | actives 1.1% (n = 300,000) | AID 2717; in the data active = inhibition above about 75%; tested in HMLE shEcad cells
PAX8 reporter = inhibitors of PAX8 transcriptional activity in RMG-I cells; RMG-I TPO-luciferase reporter, SteadyGlo, 24 h; inhibition, % at 12.6 µM; actives 1.2% (n = 360,000);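 active = mean replicate inhibition at least 60% with every replicate also reaching 60%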;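 note: luciferase light reporting Pax8 driven TPO promoter activity; plate controls were median of neutral control wells for no effect and mitoxantrone controls for full effect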
Beta apoptosis = beta cell apoptosis inhibition; INS-1E cytokine-induced death, ATP luminescence, 48 h; percent of positive-control rescue, neutral wells zero; actives 0.8% (n = 300,000); protection from apoptosis, % (concentration not given with the values);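 active = Every replicate reaches about 75%, or at least half do and their mean reaches it too, limit read from the data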;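 note: 0% = cytokine-treated negative control wells and 100% = positive control rescue; higher means more ATP so stronger rescue from cytokine killing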
Shn3 inh set2 = reduces Shn3 3'UTR luciferase signal in osteoblasts. Clone20 osteoblast Shn3 3'UTR firefly luciferase, 24 h. inhibition, % at 12.5 µM. actives 0.52% (n = 360,000). AID 588674;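 active = mean inhibition of at least 75% with every replicate also reaching 75%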;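 note: 0% = median of neutral control wells and 100% = pilot-screen positive control compound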
Mdm2 MdmX PPI = human Mdm2/MdmX binding inhibition. O15151+Q00987. SaOS-2 split-luciferase Mdm2/MdmX complementation, luminescence. inhibition, % at 8 µM. actives 3% (n = 330,000). AID 485346;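 active = inhibition of at least 50% at 8 µM in the primary screen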
Target sequence (O15151 whole entry, looked up): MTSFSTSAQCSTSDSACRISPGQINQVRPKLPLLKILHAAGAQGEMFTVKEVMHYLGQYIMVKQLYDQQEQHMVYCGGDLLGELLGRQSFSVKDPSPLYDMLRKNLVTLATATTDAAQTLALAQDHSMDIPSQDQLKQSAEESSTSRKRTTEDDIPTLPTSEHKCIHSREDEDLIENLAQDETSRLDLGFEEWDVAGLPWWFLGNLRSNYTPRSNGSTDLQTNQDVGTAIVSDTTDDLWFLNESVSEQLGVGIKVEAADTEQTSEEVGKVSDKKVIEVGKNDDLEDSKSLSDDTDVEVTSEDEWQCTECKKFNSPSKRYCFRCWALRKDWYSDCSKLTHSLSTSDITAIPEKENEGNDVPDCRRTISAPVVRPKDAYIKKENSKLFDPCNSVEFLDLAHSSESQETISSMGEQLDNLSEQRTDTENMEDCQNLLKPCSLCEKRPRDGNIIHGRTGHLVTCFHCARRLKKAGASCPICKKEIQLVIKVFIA
Target sequence (Q00987 whole entry, looked up): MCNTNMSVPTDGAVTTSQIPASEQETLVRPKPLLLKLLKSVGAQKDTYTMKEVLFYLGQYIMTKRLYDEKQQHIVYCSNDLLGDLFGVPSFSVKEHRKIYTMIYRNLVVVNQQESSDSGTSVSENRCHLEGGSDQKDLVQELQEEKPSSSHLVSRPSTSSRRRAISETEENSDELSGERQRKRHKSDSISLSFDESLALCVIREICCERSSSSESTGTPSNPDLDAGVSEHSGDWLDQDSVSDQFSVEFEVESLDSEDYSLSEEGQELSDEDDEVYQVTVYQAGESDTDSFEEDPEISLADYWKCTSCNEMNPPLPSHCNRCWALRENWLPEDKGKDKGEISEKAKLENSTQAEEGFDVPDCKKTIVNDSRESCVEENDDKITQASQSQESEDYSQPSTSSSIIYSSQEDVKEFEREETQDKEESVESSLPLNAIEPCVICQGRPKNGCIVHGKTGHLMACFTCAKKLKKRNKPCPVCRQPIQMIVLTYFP
Gli-Sufu block = Gli-Sufu pathway antagonism; inhibition, % at 5 µM; AID 588413; actives 0.74% (n = 340,000); Sufu-KO-LIGHT fibroblasts, Gli luciferase reporter luminescence;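 active = inhibition above about 55%, limit read from the data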;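 note: 0% = DMSO-treated cells and 100% = wells with medium but no cells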
Numbers without * were called inactive; ! = a repeat was not active. Compounds with a hit are over-represented: about 4% of the library has one in this group of screens.

`Cc1ccc(-c2cc3c(nn2)-c2ccccc2C3=O)cc1` gave CSC inhib 54, PAX8 reporter 79*, Beta apoptosis 33, Shn3 inh set2 80, Mdm2 MdmX PPI -3 and Gli-Sufu block 10.
`CN(C)c1ccc2c(c1)[C@H]1C[C@H](CC(=O)NCc3ccncc3)O[C@H](CO)[C@H]1O2` gave PAX8 reporter -18.
O=C1/C(=C\c2ccc(Cl)c(Cl)c2)CN(C(=O)CCN2CCOCC2)C/C1=C/c1ccc(Cl)c(Cl)c1 was read as PAX8 reporter 89*, Shn3 inh set2 99* and Gli-Sufu block 10.
O=C1/C(=C\c2ccccc2)CN(C(=O)CCN2CCCCC2)C/C1=C/c1ccccc1 was read as PAX8 reporter -4, Shn3 inh set2 94* and Gli-Sufu block 7.
For O=C(NC1=C(Nc2ccc(F)cc2)C(=O)c2ccccc2C1=O)c1ccc(Cl)cc1 the results were CSC inhib 31, PAX8 reporter 8, Beta apoptosis 87*, Shn3 inh set2 1, Mdm2 MdmX PPI 6 and Gli-Sufu block -2.
Screening O=C(NC(=S)Nc1ccc(N2CCCCC2)c(Cl)c1)c1ccc2c(c1)OCCO2 returned CSC inhib 89*, PAX8 reporter 14, Shn3 inh set2 62, Mdm2 MdmX PPI 33 and Gli-Sufu block 8.
For C(=N\Nc1nc2ccccc2[nH]1)/c1ccccn1 the results were PAX8 reporter 62*, Shn3 inh set2 89* and Gli-Sufu block 7.
`CCOC(=O)N1CCN(c2cc3[nH]c(=S)[nH]c3cc2F)CC1` gave CSC inhib -13, Beta apoptosis 1, Shn3 inh set2 -9, Mdm2 MdmX PPI 13 and Gli-Sufu block -7.
For Cc1cccc(CN2C(=O)c3ccccc3Sc3ccc(C(=O)NCCN4CCOCC4)cc32)c1 the results were CSC inhib 16, PAX8 reporter 10, Beta apoptosis 0, Shn3 inh set2 -5, Mdm2 MdmX PPI 1 and Gli-Sufu block -8.
Screening N#Cc1ccc(-c2csc(NNC(=O)c3ccccc3)n2)cc1 returned CSC inhib -1, Beta apoptosis 79*, Shn3 inh set2 -7, Mdm2 MdmX PPI 40 and Gli-Sufu block 19.
For CCOC(=O)N1CCN(C(=S)NC)CC1 the results were CSC inhib -10, PAX8 reporter 0, Beta apoptosis 2, Shn3 inh set2 -1, Mdm2 MdmX PPI 4 and Gli-Sufu block 3.
For N#Cc1ccc(-c2ccc(C3[C@@H]4CN(C(=O)c5ccc6c(c5)OCO6)C[C@H]3N4)cc2)cc1 (stereo partly drawn) the results were PAX8 reporter 91*!.
`COc1ccc(CN(C)C[C@@H]2OCCCC[C@@H](C)Oc3ccc(NC(=O)CCCN(C)C)cc3C(=O)N([C@H](C)CO)C[C@H]2C)cc1` gave PAX8 reporter -17.
Screening CCCC#Cc1ccc([C@@H]2[C@H](CO)N3CCCCN(S(=O)(=O)Cc4ccccc4)C[C@@H]23)cc1 returned PAX8 reporter 117*.
`Nc1cc[n+](CC(=O)Nc2ccccc2)cc1` gave CSC inhib -4, PAX8 reporter 9, Beta apoptosis -7, Shn3 inh set2 11, Mdm2 MdmX PPI 5 and Gli-Sufu block 5.
For Cc1ccccc1S(=O)(=O)N1CC[C@@H]2[C@H](CO)Nc3ccc(-c4cccc(F)c4)cc3[C@@H]21 the results were PAX8 reporter 114*.
Screening C[C@H]1CN([C@@H](C)CO)C(=O)Cc2cc(NC(=O)Nc3ccc4c(c3)OCO4)ccc2O[C@H]1CN(C)S(=O)(=O)c1cn(C)cn1 returned PAX8 reporter -23.
`Cc1cc(=O)[nH]c(N/N=C/c2ccc(-c3ccc(F)cc3)o2)n1` gave CSC inhib 75*, PAX8 reporter -46, Beta apoptosis 55, Shn3 inh set2 -30, Mdm2 MdmX PPI -4 and Gli-Sufu block -23.
Screening COc1cccc(C#Cc2ccc([C@@H]3[C@@H](CO)N(C(=O)C4CCCCC4)[C@H]3C#N)cc2)c1 returned PAX8 reporter 70*.
Screening Cc1nc(-c2cccc(NC(=O)c3cccs3)c2)cs1 returned CSC inhib 8, PAX8 reporter -40, Beta apoptosis -3, Shn3 inh set2 -13, Mdm2 MdmX PPI -28 and Gli-Sufu block -31.
`COc1ccccc1Nc1nc(NCc2ccco2)c2ccccc2n1` gave CSC inhib 24, PAX8 reporter -14, Beta apoptosis 55, Shn3 inh set2 16, Mdm2 MdmX PPI 23 and Gli-Sufu block 30.
Screening COc1ccc(OC)c(-c2csc(NC(=O)c3ccc(F)cc3)n2)c1 returned CSC inhib 86*, PAX8 reporter 6, Beta apoptosis 11, Shn3 inh set2 -3, Mdm2 MdmX PPI 44 and Gli-Sufu block -3.
CC1(C)CC(Nc2ccc(Nc3ccccc3)cc2)CC(C)(C)N1 was read as CSC inhib 7, PAX8 reporter 69*, Beta apoptosis 25, Shn3 inh set2 9 and Gli-Sufu block 12.
O=C(/C=C/c1ccc(N2CCCCC2)c([N+](=O)[O-])c1)c1ccc(O)cc1 was read as CSC inhib 110*, PAX8 reporter -53, Beta apoptosis 7, Shn3 inh set2 3, Mdm2 MdmX PPI 43 and Gli-Sufu block -27.
Screening C[C@H]1CN([C@@H](C)CO)C(=O)Cc2cc(NC(=O)c3ccncc3)ccc2O[C@H]1CN(C)Cc1ccc(-c2ccccc2)cc1 returned PAX8 reporter 69*.
For C[C@H]1CN([C@@H](C)CO)S(=O)(=O)c2ccc(/C=C/c3ccccc3)cc2O[C@H]1CN(C)C(=O)NC1CCCCC1 the results were PAX8 reporter 70*! and Shn3 inh set2 -12.
Cc1cnc(NC(=O)CCNC(=O)c2ccccc2Cl)s1 was read as CSC inhib -20, PAX8 reporter -1, Beta apoptosis -5, Shn3 inh set2 -13, Mdm2 MdmX PPI -3 and Gli-Sufu block -18.
`COc1ccc(C(O)c2nc(-c3cccc(F)c3)cs2)cc1` (stereo not drawn) gave PAX8 reporter 11 and Shn3 inh set2 82*.
`Cc1ccc(S(=O)(=O)N[C@H]2C=C[C@H](CC(=O)N3CCC(Cc4ccccc4)CC3)O[C@@H]2CO)cc1` gave PAX8 reporter 37.
Screening CCOC(=O)c1c(C)nc2sc(C(N)=O)c(N)c2c1-c1ccccc1 returned CSC inhib 7, Beta apoptosis -9, Shn3 inh set2 15, Mdm2 MdmX PPI 13 and Gli-Sufu block 23.
CCCNC(=O)C[C@H]1CC[C@@H]2[C@@H](COc3ccc(NS(=O)(=O)c4ccccc4C)cc3C(=O)N2C)O1 was read as PAX8 reporter -6.
Screening CCOC(=O)N1CCN(S(=O)(=O)c2ccc(C(=O)Nc3nc4ccccc4s3)cc2)CC1 returned CSC inhib 29, Beta apoptosis 16, Shn3 inh set2 27, Mdm2 MdmX PPI 9 and Gli-Sufu block -2.
For CCCc1nc(NC2CCCCC2)c(C#N)c2c1COC(C)(C)C2 the results were CSC inhib 106*, Beta apoptosis 3, Shn3 inh set2 -10 and Mdm2 MdmX PPI 17.
